# The panel holds about 79,000 compounds, 15% with a hit somewhere; the sample as a whole holds those more often. Values without a mark were called inactive. The source made the active and inactive calls. No stated cut-off is given here; in the data, active means growth inhibition above about 70%; inactive means the rest.
# Legend:
# [1] = NCI Yeast Anticancer Drug Screen. Data for the rad50 strain (AID 155);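 further: 0% = growth of vehicle-only cultures of the same strain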; conditions: S. cerevisiae rad50 strain growth inhibition; at 50.0 µM; hits give high values
# Procedure, shortened: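 DNA repair mutant yeast, compound exposure, growth read-out; inhibition is taken relative to vehicle.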
# [2] = NCI Yeast Anticancer Drug Screen. Data for the mec2-1 strain (AID 157); conditions: S. cerevisiae mec2-1 strain, at 50.0 µM, hits give high values
# Procedure, shortened: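 Yeast mec2-1 mutant treated with compound. Readout: growth inhibition vs vehicle controls.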
# [3] = NCI Yeast Anticancer Drug Screen. Data for the sgs1 mgt1 strain (AID 161);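 further: 0% = growth of cultures given vehicle only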; conditions: S. cerevisiae sgs1 mgt1 strain, at 50.0 µM, hits give high values
# Procedure, shortened: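 Read-out: growth inhibition vs vehicle controls. Cells: mutant yeast strain deficient in DNA damage repair.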
# [4] = NCI Yeast Anticancer Drug Screen. Data for the cln2 rad14 strain (AID 165);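 further: 0% = growth equal to vehicle treated cultures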; conditions: S. cerevisiae cln2 rad14 strain, at 50.0 µM, hits give high values
# Procedure, shortened: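 cln2 rad14 yeast strain; compound exposure; growth inhibition read vs vehicle controls.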
# [5] = NCI Yeast Anticancer Drug Screen. Data for the bub3 strain (AID 167); conditions: S. cerevisiae bub3 mutant strain, at 50.0 µM, hits give high values
# Procedure, shortened: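 In this screen, a yeast mutant lacking normal mitotic checkpoint function is challenged with compound. Relative growth versus vehicle gives the inhibition value.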
# [6] = NCI Yeast Anticancer Drug Screen. Data for the mlh1 rad18 strain (AID 175); conditions: S. cerevisiae mlh1 rad18 strain growth inhibition; at 50.0 µM; hits give high values
# Procedure, shortened: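 Yeast w/ defined DNA-repair lesions; compound exposure; growth vs vehicle controls → % inhibition.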
Structure (SMILES),growth inhibition [1],growth inhibition [2],growth inhibition [3],growth inhibition [4],growth inhibition [5],growth inhibition [6]
COc1ccccc1CC(C)NC(C)Cc1ccccc1OC (stereo unspecified),2.25%,-3.4%,8.05%,-1.8%,-1.4%,7.6%
C=C(C)C(=O)OCC12CCC(C)=CC1OC1C(=O)C(OC(=O)C(=C)C)C2(C)C12CO2 (stereo unspecified),8.55%,19.9%,-1.15%,2.75%,-10.1%,-34%
NC(=O)c1cc([N+](=O)[O-])cc([N+](=O)[O-])c1,1.35%,-16.2%,9.1%,0%,3.35%,14.8%
O=S(=O)(c1ccccc1)N1CN2CCN(C2)C1,17.6%,7.2%,31.6%,2.65%,5.5%,10.4%
ICCCI,0.6%,-29.8%,16.1%,3.8%,19%,3.2%
O=[N+]([O-])c1ncc[nH]1,6.75%,-19.7%,11.6%,3.1%,8.2%,14.9%
CN(C)C(=O)C1(c2ccccc2)CCNCC1,19.4%,-1.7%,3.25%,1%,1.2%,-4.2%
CC(=O)CC(C)=O.CC(=O)CC(C)=O.[Ni],-39%,-31.4%,-1.1%,31.1%,-6.35%,-25.4%
COc1cc2c(cc1O)C(=O)O[C@@H]1CC=C3CCN(C)[C@H]3[C@H]21,3.4%,11.3%,-7.3%,7.1%,-37.4%,19.8%
CCOC(=O)C1Oc2ccc([N+](=O)[O-])c3c2C1(O)CCC3 (stereo unspecified),7.2%,1.3%,5.8%,26.6%,-8.8%,-6.65%
CC[C@@]1(O)C(=O)OCc2c1cc1n(c2=O)Cc2c-1nc1ccccc1c2Cl,94.9% (active),92% (active),63.8%,81.8% (active),-6.7%,46.3%
CC[C@@H]1C[C@H]2CC3c4[nH]c5ccccc5c4CCN(C2)C31,45.9%,30.2%,61.3%,37%,47.2%,65.8%
CC1(C)C2=CC[C@H]3[C@@H]4CC[C@H](O)[C@@]4(C)CC[C@@H]3[C@@]2(C)CC[C@@H]1O,-2.6%,-16.4%,-4.75%,-19.4%,5.35%,-3.15%
CNC(Cc1ccccc1)c1ccc(OC)cc1 (stereo unspecified),27.1%,17.2%,32.3%,5.75%,34.6%,35.6%
NC1C[S][Sn][O]C1=O (stereo unspecified),14.2%,14.3%,3.2%,-21.4%,4.9%,14.6%
COc1ccc2nc3ccccc3c(NCCCCCCN(CCCl)CCCl)c2c1,88.2% (active),79.1% (active),80.8% (active),86.3% (active),48.4%,82.9% (active)
O=P1(N2CCOCC2)OC(c2ccccc2)=CCN1c1ccc(Cl)cc1 (stereo unspecified),-8.9%,1.3%,-1.85%,-20.1%,5.2%,6.55%
CC1(C)CCCC(C)(C)N1[P-]C(=O)[P-]N1C(C)(C)CCCC1(C)C.[C-]#[O+].[C-]#[O+].[C-]#[O+].[C-]#[O+].[C-]#[O+].[C-]#[O+].[Fe].[Fe] (stereo unspecified),-11.2%,3.65%,-2%,13.6%,-5.7%,8.45%

Structure (SMILES),growth inhibition [1],growth inhibition [2],growth inhibition [3],growth inhibition [4],growth inhibition [5],growth inhibition [6]
CCC(=O)O[C@H]1CC[C@H]2[C@@H]3CCC4=C/C(=N/NC(=O)c5cccc6c(=O)c7ccccc7[nH]c56)CC[C@]4(C)[C@H]3CC[C@]12C,13.7%,15.5%,-16.4%,-8.75%,-17.2%,-7.95%
CCCCCCC1C(=O)NC(=O)NC1=O,-4.25%,-15.1%,-8%,-7.75%,2.6%,-12.3%
ClC(OC(Cl)C(Cl)(Cl)Cl)C(Cl)(Cl)Cl (stereo unspecified),52%,6.1%,30.9%,20.9%,46.5%,26.2%
CC(C)(C)NC(=O)C(Cl)Cl,-0.65%,-5.7%,-5.85%,-9.6%,5.15%,3.35%
CCOP(=O)(OCC)OCC,-4.1%,-12.8%,19%,-11.8%,-1.15%,21.7%
CCN(CC)C1C=CCCC1 (stereo unspecified),-18.1%,-8.05%,-20.1%,0.75%,-11.7%,-7.3%
Oc1c(Cl)cc(Cl)cc1C1N(Cc2ccc(N(CCCl)CCCl)cc2)CCCN1Cc1ccc(N(CCCl)CCCl)cc1,8.75%,17.2%,23.4%,-3.25%,3.7%,41.5%
CCCC(C)OP(=O)(OCC)OCC (stereo unspecified),2.2%,-2.7%,-5.35%,-48.4%,14.4%,-3.5%
COC(C(=O)O)(c1ccccc1)c1ccccc1,-24.8%,-18.9%,1.05%,-33.9%,-9.2%,-0.35%
CC1OC(O[C@H]2C[C@@H](O)[C@]3(CO)[C@H]4[C@H](O)C[C@]5(C)[C@@H](C6=CC(=O)OC6)CC[C@]5(O)[C@@H]4CC[C@]3(O)C2)C(O)C(O)C1O (stereo partly specified),-6.7%,1.15%,5.05%,20.9%,-1.2%,-47.5%
Cc1cc(N(CCCl)CCCl)ccc1C=N/C(C#N)=C(\N)C#N,2.05%,-9.05%,-4.8%,-8.6%,-1.9%,-4.85%
CC(Cc1ccc(O)cc1)NCC(O)c1ccc(O)c(O)c1 (stereo unspecified),10.6%,15.3%,3.4%,0.55%,-7.45%,22.9%
CCCCC(Br)C(=O)OCC (stereo unspecified),26.1%,6.55%,-26.5%,-11.6%,10.9%,11.8%
CC(=O)CC(C)=O.[In],23.8%,42.6%,34.5%,29.4%,27.6%,2.65%
CN1C(=O)NC(C)(c2cccc(N(CCCl)CCCl)c2)C1=O (stereo unspecified),5.5%,24.2%,10.8%,8.2%,-13.9%,27.6%
NC(=O)OCC(O)c1ccccc1 (stereo unspecified),-11.6%,10%,-22.6%,-27.8%,-19.9%,2.2%
COc1cc([C@@H]2c3cc4c(cc3C[C@H]3COC(=O)[C@@H]32)OCO4)cc(OC)c1OC,5.2%,-3.05%,10.2%,27.6%,24.4%,13.6%
CC(=O)OC[C@]12C[C@H](OC(=O)CC(C)C)C(C)=C[C@H]1O[C@@H]1[C@H](O)[C@@H](O)[C@@]2(C)[C@@]12CO2,83.2% (active),83% (active),83.3% (active),87.7% (active),81.9% (active),84.8% (active)

# Reference: PubChem BioAssay (NCI)
